Results reported in PubChem BioAssay (NCATS).
Inconclusive results are not listed. Unmarked numbers belong to inactive results. Activity calls are given as the source filed them. Calls come from the whole dose curve; as a rule, active = well fitted curve in the direction sought with a large enough effect; inconclusive = small, poorly fitted or top-dose-only effect, or another doubt; inactive = no such curve, though single readings can be large; an effect the other way counts as inactive or inconclusive.

biological target: Luciferin 4-monooxygenase (Photinus pyralis) (UniProt P08659); assay: Biochemical firefly luciferase enzyme assay for NPC (AID 624030);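 note: purified P. pyralis luciferase at 10 nM with luciferin and ATP substrate; 0% = DMSO and -100% = full luciferase inhibition by PTC124 control; nearly all actives have a fitted effect of over 70% in size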; details: purified P. pyralis luciferase, luminescence, 5 min; series mostly up to 58.6 µM; activity change, negative = inhibition: at the top concentration
Sequence (P08659 whole entry, looked up): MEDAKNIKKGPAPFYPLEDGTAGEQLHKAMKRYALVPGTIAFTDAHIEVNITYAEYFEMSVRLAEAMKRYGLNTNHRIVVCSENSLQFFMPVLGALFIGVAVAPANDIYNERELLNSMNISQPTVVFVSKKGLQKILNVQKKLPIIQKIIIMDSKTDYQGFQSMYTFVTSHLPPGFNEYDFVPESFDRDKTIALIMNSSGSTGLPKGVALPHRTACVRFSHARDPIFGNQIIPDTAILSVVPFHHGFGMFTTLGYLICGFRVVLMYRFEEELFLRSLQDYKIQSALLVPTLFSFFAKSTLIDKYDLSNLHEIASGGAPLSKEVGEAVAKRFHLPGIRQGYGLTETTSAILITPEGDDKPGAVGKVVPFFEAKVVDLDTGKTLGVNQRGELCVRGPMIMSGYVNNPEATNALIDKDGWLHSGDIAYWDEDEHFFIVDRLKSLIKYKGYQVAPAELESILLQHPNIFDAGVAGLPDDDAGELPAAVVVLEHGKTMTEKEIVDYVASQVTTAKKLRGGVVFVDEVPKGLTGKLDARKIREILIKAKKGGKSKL
Summary of the method: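 Direct inhibition of firefly luciferase enzyme (10 nM final, 50 mM Tris Acetate) assessed by luminescence within 5 minutes. Percent activity scaled between DMSO and PTC124 positive control, with concentration-effect curves classified by fit quality and response.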

SMILES | activity change, negative = inhibition | Potency
CC(=O)OCC(=O)[C@@]1(O)[C@H](OC(C)=O)C[C@H]2[C@@H]3CCC4=CC(=O)C=C[C@]4(C)[C@@]3(F)[C@@H](O)C[C@@]21C | -1.88% | 
C[C@H]1NCc2cc(-c3ccc4c(=O)c(C(=O)O)cn(C5CC5)c4c3OC(F)F)ccc21 | 1.59% | 
CC(=O)Nc1c(I)c(NC(C)=O)c(I)c(C(=O)O)c1I | -0.419% | 
O=C(O)CCC(=O)OC[C@@H](NC(=O)C(Cl)Cl)[C@H](O)c1ccc([N+](=O)[O-])cc1 | -5.89% | 
CN1CCC(=C2c3ccccc3CCc3cccnc32)CC1 | -2.62% | 
CCCCCC1Nc2cc(C(F)(F)F)c(S(N)(=O)=O)cc2S(=O)(=O)N1 (centres undefined) | -4.57% | 
CN1C(=O)c2ccccc2C1=O | -4.01% [at 123 µM] | 
Nc1c[n+](N2CCOCC2)no1 | -12.9% | 
CN(CC1(C)CCCO1)S(=O)(=O)c1ccc(Cl)c(S(N)(=O)=O)c1 (centres undefined) | -4.52% | 
CC(CCc1ccc2c(c1)OCO2)NN (centres undefined) | -12.2% | 
COC(=O)C1=C(C)NC(COC(N)=O)=C(C(=O)OC(C)C)C1c1cccc(Cl)c1Cl (centres undefined) | -8.43% | 
O=C1CC2(CCCC2)CC(=O)N1CCNCC1COc2ccccc2O1 (centres undefined) | 1.19% | 
CC(C(O)c1ccccc1)N(C)CCOC(c1ccccc1)c1ccccc1 (centres undefined) | 0.082% | 
Nc1c(NC/C=C\COc2cc(CN3CCCCC3)ccn2)c(=O)c1=O | -0.462% | 
CCC1(c2cnc[nH]2)Cc2ccccc2C1 |  | inactive
CCN(CC)CCNC(=O)c1ccc(NS(C)(=O)=O)cc1 | -4.22% | 
O=C(CCCCC(=O)Nc1c(I)cc(I)c(C(=O)O)c1I)Nc1c(I)cc(I)c(C(=O)O)c1I | -12.9% | 
Cn1cc(S(C)=O)c(=O)c2ccc(F)cc21 (centres undefined) | 0.304% | 
N=C(N)c1ccc(OCCCOc2ccc(C(=N)N)cc2)cc1 | 2.68% | 
CC(=O)OCC[N+](C)(C)C | -1.18% | 
N[C@@H](Cc1cc(I)c(O)c(I)c1)C(=O)O | 1.84% | 
O=C1[C@@H]2[C@H]3CC[C@H](C3)[C@@H]2C(=O)N1CCCCN1CCN(c2ncccn2)CC1 | -15.6% | 
COc1ccccc1OCC1CNC(=O)O1 (centres undefined) | 0.773% | 

biological target: Glutaminase kidney isoform, mitochondrial (Homo sapiens) (UniProt O94925); assay: qHTS for Inhibitors of Glutaminase (GLS): LOPAC Validation (AID 624146); details: glutaminase enzyme activity inhibition; series mostly up to 46.1 µM; activity change, negative = inhibition: at the top concentration; note: nearly all actives have a fitted effect of over 60% in size; note: potency is the fitted concentration of half-maximal effect;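 for activity change, negative = inhibition: glutamate product detected by oxidase and peroxidase coupled Amplex red fluorescence gain; % is set by controls: 0 for no effect and ±100 for the full control effect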
Sequence (O94925 whole entry, looked up, canonical isoform): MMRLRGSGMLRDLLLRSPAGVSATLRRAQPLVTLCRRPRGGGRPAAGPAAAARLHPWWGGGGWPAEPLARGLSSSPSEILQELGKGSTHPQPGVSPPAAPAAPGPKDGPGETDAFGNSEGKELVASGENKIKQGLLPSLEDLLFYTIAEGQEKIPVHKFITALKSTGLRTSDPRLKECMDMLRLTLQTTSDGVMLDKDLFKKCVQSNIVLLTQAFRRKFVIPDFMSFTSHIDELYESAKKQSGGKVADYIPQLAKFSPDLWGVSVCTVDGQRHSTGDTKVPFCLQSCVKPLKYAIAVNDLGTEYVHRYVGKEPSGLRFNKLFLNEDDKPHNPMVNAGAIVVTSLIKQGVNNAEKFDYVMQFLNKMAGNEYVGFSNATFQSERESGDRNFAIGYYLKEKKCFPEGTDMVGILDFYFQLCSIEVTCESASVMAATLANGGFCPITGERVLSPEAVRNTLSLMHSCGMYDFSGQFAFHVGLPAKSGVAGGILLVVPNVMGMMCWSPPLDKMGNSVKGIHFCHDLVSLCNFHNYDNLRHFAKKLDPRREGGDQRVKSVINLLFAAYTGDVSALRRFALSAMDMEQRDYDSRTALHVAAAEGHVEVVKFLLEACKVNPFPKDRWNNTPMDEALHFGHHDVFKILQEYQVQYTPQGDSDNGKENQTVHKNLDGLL
Summary of the method: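 Human kidney-isoform GLS in 45 mM KH2PO4 pH 8.2, 0.02% Tween-20, with compound, started with 1mM L-Glutamine (added stock). Glutamate oxidase/HRP/Amplex red coupled fluorescence read at start and after 30 min at RT.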

SMILES | Potency | activity change, negative = inhibition [%]
Nc1ncnc2n[nH]c(Nc3ccc(F)cc3)c12 | 10 µM (active) | 
O=C1NC(=O)/C(=C/c2ccc3c(c2)OC(F)(F)O3)S1 |  | -4.47
COC(=O)C1=CO[C@@H](O)[C@@H]2C(CO)=CC[C@H]12 |  | -37.2
Clc1ccc2c(c1)N=C(N1CCNCC1)c1ccccc1N2 |  | -25.8
CCN(CC)CCNC(=O)c1ccc(NS(C)(=O)=O)cc1 |  | 151
Cc1nn(-c2ccccc2)c(C)c1/C=N/N1CCN(Cc2ccccc2)CC1 |  | -5.32
